Screening results deposited in PubChem BioAssay by National Center for Advancing Translational Sciences (NCATS).
This is a sample that favours compounds with a hit; in the whole collection about 6.5% have one here.
HCMV antiviral = human cytomegalovirus inhibition; AID 1259415; activity change, negative = inhibition, % at 57.5 µM; 410,000 tested, 4.5% active; HFF cells, HCMV-luciferase reporter, 72 h; hits give low values; in the data active = activity change below about -60%; inconclusive = no clear call, values can overlap the other calls; inactive = above about -39%
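Two compound doses tested in HFFs infected with HCMV-luciferase, MOI 1 PFU/cell, 72 h at 37C. Lysate luminescence read with OneGlo; data normalized against buffer-only and 10uM Salinomycin inhibitor controls.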
Vaccinia mCherry = vaccinia inhibition (mCherry reporter) | Vaccinia virus mCherry reporter infection, fluorescence | Potency, µM (top dose mostly 36.5 µM), usual class: inhibitors | 310,000 tested, 0.63% active; calls by dose curve; tested in A549 cells; also: nearly all actives have a fitted effect of over 35% in size
Marburg entry inh = Marburg virus entry inhibition; Marburg virus pseudotyped entry inhibition, cell reporter; Potency, µM (series often up to 37.8 µM), actives largely listed as inhibitors; 300,000 tested, 1.8% active; calls by dose curve; tested in HEK293 cells
Vaccinia Venus = vaccinia inhibition (Venus reporter); Vaccinia virus Venus reporter expression, fluorescence; Potency, µM (top dose mostly 36.5 µM), actives largely listed as inhibitors; 330,000 tested, 0.46% active; calls by dose curve; tested in A549 cells; also: nearly all actives have a fitted effect of over 30% in size
FMDV inh = antivirals against foot and mouth disease virus; 410,000 tested, 1.2% active; Potency, µM (series often up to 57.9 µM), hits mostly inhibitors; FMDV antiviral cell-based qHTS; calls by dose curve; tested in HEK293T cells; also: read-out not given here; nearly all actives have a fitted effect of over 45% in size
Lassa entry inh = inhibitors of Lassa virus binding or cell entry. AID 540256. Potency, µM (top dose mostly 37.9 µM), actives largely listed as inhibitors. 300,000 tested, 1.2% active. Lassa virus pseudotype entry inhibition, cell reporter; calls by dose curve; tested in HEK293 cells; also: nearly all actives have a fitted effect of over 50% in size
Large screens that a line does not name were inactive; ! = a repeat was not active.

CN(C)CCCN1C(=O)c2cccc3c([N+](=O)[O-])ccc(c23)C1=O	Marburg entry inh 1.8µM, FMDV inh inconclusive, Lassa entry inh inconclusive
COc1ccc(Nc2nc(S(=O)(=O)c3ccc(C)cc3)c(Cl)s2)cc1	HCMV antiviral -94, Vaccinia mCherry inconclusive, Marburg entry inh inconclusive, Vaccinia Venus inconclusive, FMDV inh inconclusive
Cc1nc2ccc(S(=O)(=O)N(CC(=O)Nc3cccc(C)c3C)Cc3ccccc3)cc2s1	none (no result: Marburg entry inh)
Cc1ccc(NC(=O)CSc2n[nH]c(C)c2[N+](=O)[O-])cc1C	HCMV antiviral -69
COCCNC(=S)NN=C1CCCCCC1	HCMV antiviral -115 (no result: Vaccinia mCherry, Marburg entry inh, Vaccinia Venus, Lassa entry inh)
O=C(NC1(Cc2ccccc2)CCN(CCCc2ccccc2)C1=O)c1ccccc1 (configuration not stated)	HCMV antiviral -98.1, Vaccinia Venus inconclusive (no result: Marburg entry inh, Lassa entry inh)
O=C(N/N=C/c1ccc([N+](=O)[O-])s1)c1ccccc1Br	HCMV antiviral -77, Vaccinia mCherry inconclusive, Marburg entry inh inconclusive, Vaccinia Venus 11µM, Lassa entry inh inconclusive (no result: FMDV inh)
Cc1cc(C)n(C(C[N+](=O)[O-])c2ccc(Cl)cc2)n1 (configuration not stated)	HCMV antiviral -105, FMDV inh inconclusive
O=C(Nc1ccc([N+](=O)[O-])cc1)C1CC1(c1ccccc1)c1ccccc1 (configuration not stated)	Marburg entry inh inconclusive
Cc1ccc(S(=O)(=O)N2CCCC2CNC(=O)C(=O)Nc2ccc(F)cc2)cc1 (configuration not stated)	Vaccinia mCherry inconclusive, Vaccinia Venus inconclusive, Lassa entry inh 5µM
COc1ccc([N+](=O)[O-])cc1NC(=O)Nc1ccc(OC)c(OC)c1	HCMV antiviral -72, Vaccinia mCherry inconclusive, Marburg entry inh inconclusive, Vaccinia Venus inconclusive, FMDV inh 35µM, Lassa entry inh inconclusive
COc1ccc(CNC(=O)CCC2N=C3c4ccccc4N=C(SCC(=O)NCCc4ccc(OC)c(OC)c4)N3C2=O)cc1 (configuration not stated)	none (no result: Marburg entry inh)
Cc1cc(C)c(S(=O)(=O)NCc2ccc3c(c2)OCO3)cc1C	none (no result: Vaccinia mCherry, Marburg entry inh, Vaccinia Venus, Lassa entry inh)
O=C(Cc1ccsc1)Nc1ccc(S(=O)(=O)C(F)F)cc1	Vaccinia mCherry 10µM, Vaccinia Venus inconclusive, Lassa entry inh inconclusive
CCOc1ccc(CN2CCN(c3ncnc4scc(-c5ccccc5)c34)CC2)cc1	FMDV inh inconclusive
Clc1ccc(-c2nnc3c4ccccc4nc(N4CCOCC4)n23)cc1Cl	HCMV antiviral -90, Marburg entry inh inconclusive
COc1ccccc1C(=O)Nc1nnc(SCc2cc(=O)n3ccc(C)cc3n2)s1	none (no result: Marburg entry inh)
COc1cccc(CNc2ncc(-c3ccc(Br)cc3)n2C)c1	none (no result: Marburg entry inh)
COc1ccc(NC(=O)CSc2oc(-c3ccc(F)cc3)nc2S(=O)(=O)c2ccc(C)cc2)c(OC)c1	Vaccinia Venus inconclusive
CN(C)S(=O)(=O)n1cc(/C=C(\NC(=O)c2ccccc2Cl)C(=O)NCCCn2ccnc2)c2ccccc21	HCMV antiviral -105!, Marburg entry inh inconclusive
COc1c(O[C@@H]2O[C@H](CO)[C@@H](O)[C@H](O)[C@H]2O)cc2c(c1OC)-c1ccc(SC)c(=O)cc1C(NC(C)=O)CC2 (some centres not stated)	none (no result: Marburg entry inh, Lassa entry inh)
O=C(OCCN1C(=O)c2cccc3c(N4CCOCC4)ccc(c23)C1=O)c1cccc(Cl)c1	Marburg entry inh inconclusive, FMDV inh inconclusive, Lassa entry inh inconclusive (no result: HCMV antiviral)
O=Cc1ccc2[nH]ccc2c1	none (no result: HCMV antiviral, Marburg entry inh, FMDV inh, Lassa entry inh)
CCOC(=O)N/N=C\c1ccc([N+](=O)[O-])o1	HCMV antiviral inconclusive, Vaccinia Venus inconclusive (no result: FMDV inh)
Cc1ccc(S(=O)(=O)Nc2ccc3c(c2)OCCO3)cc1	Lassa entry inh inconclusive
c1ccc(-c2csc3ncnc(NCC4COc5ccccc5O4)c23)cc1 (configuration not stated)	HCMV antiviral -88, Vaccinia mCherry inconclusive, Marburg entry inh 2.2µM, Vaccinia Venus inconclusive, FMDV inh 28µM, Lassa entry inh inconclusive
Nc1ncnc2c1nc(Br)n2[C@@H]1O[C@@H]2COP(=O)(O)O[C@H]2[C@H]1O	HCMV antiviral -76 (no result: Marburg entry inh, Lassa entry inh)
Cc1nc2nc(-c3ccccc3)cn2nc1C	Marburg entry inh inconclusive, Lassa entry inh 12µM (no result: FMDV inh)
COc1ccc2cc(C(=O)/C=C/c3cc(OC)c(O)c(OC)c3)ccc2c1	Vaccinia mCherry inconclusive, Marburg entry inh inconclusive, Lassa entry inh inconclusive
COc1cccc(-c2ccnc3c(-c4ccccc4)c(C)nn23)c1	Marburg entry inh inconclusive
COC(=O)c1ccc(CN2C(=O)[C@@]3(CC(C)=C[C@@H](COc4ccccc4)O3)c3ccccc32)cc1	none (no result: HCMV antiviral, Vaccinia mCherry, Vaccinia Venus, FMDV inh, Lassa entry inh)
CCc1ccc2oc(-c3cccc(NC(=O)C(C)(C)Oc4ccc(Br)cc4)c3)nc2c1	Marburg entry inh inconclusive, Lassa entry inh inconclusive
CCn1c2c(c3cc(Br)ccc31)CCC/C2=N\O	HCMV antiviral -107.3 (no result: Vaccinia mCherry, Vaccinia Venus)
O=C(Nc1ccccc1)N1CCc2c([nH]c3ccccc23)C1C(F)(F)F (configuration not stated)	Vaccinia mCherry inconclusive, Marburg entry inh inconclusive, Vaccinia Venus inconclusive, Lassa entry inh inconclusive
Cc1ccccc1Nc1c(-c2ccc(Cl)cc2)nc2c(C)cccn12	Marburg entry inh inconclusive
CC(NC(=O)C1CCC(C(C)(C)C)CC1)C(c1ccccc1)N1CCOCC1 (configuration not stated)	HCMV antiviral inconclusive, Marburg entry inh inconclusive
CCc1noc(C)c1C(=O)N1CCSC1=Nc1cccc(Cl)c1C	HCMV antiviral -82, Marburg entry inh inconclusive, FMDV inh inconclusive, Lassa entry inh inconclusive
c1nc(NCc2ccc3c(c2)OCO3)c2[nH]cnc2n1	none (no result: HCMV antiviral, Marburg entry inh, FMDV inh, Lassa entry inh)
C=CCc1cccc(/C=N/NC(=O)CNc2cccc3ccccc23)c1O	Vaccinia mCherry inconclusive, Lassa entry inh inconclusive
CC(C)c1ccc(S(=O)(=O)c2cc3cc(Br)ccc3oc2=O)cc1	Marburg entry inh 11µM, FMDV inh inconclusive, Lassa entry inh inconclusive
CCCN(C(=O)Cn1nc(Cc2ccncc2)c2ccccc2c1=O)c1ccccc1C	HCMV antiviral -62, Marburg entry inh inconclusive, Lassa entry inh inconclusive
CC(C)(C)OC(=O)NCCCCCNC(=O)c1[nH]cnc1C(=O)Nc1ccccc1	Vaccinia mCherry inconclusive (no result: Marburg entry inh, Lassa entry inh)
COc1ccc(OC)c(NC(=O)c2ccc3c(c2)C(=O)N(CC2CCCO2)C3=O)c1 (configuration not stated)	HCMV antiviral -66.5
CC(C)(C)c1nc2scc(-c3ccc(Br)cc3)c2c(=O)o1	none
